SMILES strings stand for the structures. In all, about 37,000 compounds went through this assay and about 100 (0.27%) were called active. Cut-off read from the data, not from the text of the source: active = inhibition above about 85%; inconclusive = no clear call, values can overlap the other calls; inactive = below about 68%. What follows is part of a selection rich in actives, with near analogues and random picks from the rest.

A short description of the assay: inhibitors of MITF, primary screen, MITF inhibitor project, cell-based, luminescence (AID 2240).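 Note: human melanocyte line stably carrying TRPM1 promoter luciferase reporter.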 To be noted: TRPM1 promoter luciferase, 24 h, stronger effect = higher value, concentration not given here.
By inhibition is commonly meant the relative decrease from the control value, in per cent. As for `CCCN1C(=O)C(NS(=O)(=O)c2ccc(N)cc2)(C(F)(F)F)C(C(=O)OC)=C1C` (stereo not given), the inhibition was 5.23% (inactive).
In the case of `C[C@@H]1CN([C@H](C)CO)C(=O)c2cc(NC(=O)CCCCCC(=O)Nc3ccccc3N)ccc2O[C@H]1CN(C)C(=O)Nc1ccc(C(F)(F)F)cc1` it was 1.03% (inactive); in that of `C[C@@H]1CN([C@@H](C)CO)C(=O)Cc2cc(NC(=O)Cc3ccccc3)ccc2O[C@@H]1CN(C)Cc1ccc(Oc2ccccc2)cc1`, 41.7% (inactive).
In the case of `C/C=C(\C)C(=O)OC(/C=C/C(O)C(C)O)C1C=CC(=O)O1` (stereo not given) it was -20% (inactive); in that of `Cc1ccc(S(=O)(=O)N(C)C[C@@H]2Oc3ccc(NC(=O)Nc4ccc(F)cc4)cc3C(=O)N([C@H](C)CO)C[C@@H]2C)cc1`, -19.7% (inactive).
In the case of `C[C@@H]1CN([C@H](C)CO)C(=O)c2cccc(N(C)C)c2O[C@H]1CN(C)S(=O)(=O)c1cn(C)cn1` it was 8.04% (inactive); in that of `CNC[C@H]1Oc2ccc(NC(=O)CCC(F)(F)F)cc2C(=O)N([C@@H](C)CO)C[C@H]1C`, -6.95% (inactive).
Regarding `COc1ccc(NC(=O)CSC2CC(=O)N(c3ccc(F)cc3)C2=O)cc1` (stereo not given), the inhibition is -4.35% (inactive).
To `O=C(CN1CCOCC1)Nc1ccc(NC(=O)CN2CCOCC2)c(Cl)c1` belongs -25.8% (inactive); to `O=C(CCCN1C(=O)c2ccccc2C1=O)Nc1cccc2c1CCCC2`, -8.57% (inactive); to `Cc1ccc(NC(=O)c2cccc(N(C)C)c2)cc1NC(=O)c1ccc(O)cc1`, -40.4% (inactive).
In the case of `C=CCn1c2ccccc2c2nnc(SCC(=O)N3c4ccccc4Sc4ccccc43)nc21` it was 27.5% (inactive).
In the case of `C[C@H]1CN([C@@H](C)CO)C(=O)Cc2cc(NC(=O)Cc3ccccc3)ccc2O[C@@H]1CN(C)S(=O)(=O)c1ccc(Cl)cc1` it was 12.5% (inactive).
As to `COc1ccc(-c2cnc3c(-c4ccsc4)cnn3c2)cc1`, the inhibition is 26.7% (inactive).
In the case of `O=S(=O)(NCCc1ccccc1)c1ccccc1`, the inhibition was -1.44% (inactive).
To `C[C@@H]1CN([C@@H](C)CO)C(=O)c2cc(NC(=O)CCN3CCOCC3)ccc2O[C@@H]1CN(C)S(=O)(=O)c1ccccc1` belongs -5.16% (inactive); to `C[C@H](CO)N1C[C@H](C)[C@H](CN(C)C(=O)Nc2ccccc2)Oc2c(NC(=O)Nc3ccc(C(F)(F)F)cc3)cccc2C1=O`, 21.9% (inactive).
In the case of `COc1ccccc1NC(=O)CN(c1ccc(Br)c(C)c1)S(C)(=O)=O` it was -1.36% (inactive); in that of `O=C(CSc1nccc(=O)[nH]1)Nc1cccc(Br)c1`, -6.51% (inactive); in that of `Cc1ccc(NC(=O)C(C)N(c2ccc(Cl)cc2)S(C)(=O)=O)c(C)c1` (stereo not given), -5.76% (inactive).
In the case of `Cc1nn(CC(=O)NCc2ccccn2)c(C)c1[N+](=O)[O-]` it was -12.3% (inactive); in that of `COC(=O)c1c(-c2cccnc2)csc1NC(=O)c1cc(-c2ccc(C)o2)nc2ccccc12`, -34.4% (inactive).
Consider `C[C@H](CO)N1C[C@H](C)[C@H](CN(C)Cc2ccncc2)Oc2ccc(NS(=O)(=O)c3ccc(F)cc3)cc2CC1=O`, for which the inhibition is -14.1% (inactive).
Regarding `CN(c1ccc(C(=O)NCc2ccccn2)cc1)S(C)(=O)=O`, the inhibition was -16% (inactive).
In the case of `CC(=O)Nc1nc2ccccc2s1` it was -10.3% (inactive); in that of `CS(=O)(=O)N(CC(=O)Nc1cc(C(F)(F)F)ccc1Cl)c1ccccc1Br`, -1.7% (inactive).
To `Cc1cc([N+](=O)[O-])nn1CC(=O)NC(C)C` belongs 8.94% (inactive).
Take `C[C@@H]1CN([C@H](C)CO)C(=O)Cc2cc(NC(=O)NC3CCCCC3)ccc2O[C@H]1CN(C)S(=O)(=O)c1ccc(Cl)cc1`: the inhibition is -10.5% (inactive).
For `CCc1ccc2c(c1)c1nc3ccccc3nc1n2CC(=O)OC`, the inhibition was -10.5% (inactive).
In the case of `C[C@@H]1CCCCO[C@@H](CN(C)C)[C@@H](C)CN([C@H](C)CO)C(=O)c2cc(N(C)C)ccc2O1` it was 5.75% (inactive); in that of `CCOC(=O)Cc1csc(NC(=O)c2sc3cccc(F)c3c2Cl)n1`, 57.6% (inactive); in that of `Cc1ccc(C)c(NC(=O)CCC(=O)O)c1`, -5.62% (inactive).
Regarding `Cc1nc(SCC(=O)O)[nH]c(=O)c1Oc1ccccc1`, the inhibition is -13.2% (inactive).
On to `O=C(CN1C(=O)COc2ccc(Cl)cc21)Nc1ccc(N2CCOCC2)cc1`, for which the inhibition was -7.45% (inactive).
Take `O=C(CSc1nnc2n1CCCN2)c1ccccc1`: the inhibition was -27.2% (inactive).
On to `Cc1scc(C(=O)NCCc2ccc(S(N)(=O)=O)cc2)c1-c1ccccc1`, for which the inhibition is 5.94% (inactive).
In the case of `COc1ccccc1NC(=O)CSc1ncc(-c2ccccc2)nn1` it was -3.76% (inactive).
For the compound `C[C@H]1CN([C@@H](C)CO)C(=O)c2cc(NC(=O)Cn3cnnn3)ccc2O[C@@H]1CN(C)C(=O)Nc1ccccc1`, the inhibition was 5.69% (inactive).
`Cc1ccc(C)c(NC(=O)CSc2nc(C)nc3sc(C)c(C)c23)c1`: the inhibition is 3.61% (inactive).
In the case of `Cc1nn(-c2ccccc2)c(CC(C)(C)C(=O)O)c1C(=O)O` it was -5.62% (inactive).
To `C[C@@H]1CN([C@@H](C)CO)C(=O)c2cc(NC(=O)Nc3ccc(C(F)(F)F)cc3)ccc2O[C@@H]1CN(C)Cc1ccncc1` belongs 0.516% (inactive).
In the case of `C[C@H](CO)N1C[C@H](C)[C@H](CN(C)CC2CCCCC2)Oc2ccc(NC(=O)C3CCCCC3)cc2C1=O` it was -9.78% (inactive).
For the compound `Cc1ccc(S(=O)(=O)Nc2ccc3c(c2)C(=O)N([C@H](C)CO)C[C@@H](C)[C@H](CN(C)Cc2ccccc2)O3)cc1`, the inhibition is -3.79% (inactive).
With `C[C@H]1CN([C@@H](C)CO)C(=O)c2cc(NC(=O)c3ccncc3)ccc2O[C@H]1CN(C)Cc1ccc(C(=O)Nc2ccccc2N)cc1`, the inhibition was 20.5% (inactive).
To `O=C(Oc1ccc(Br)cc1)c1ccco1` belongs 16.8% (inactive); to `Cc1ccc(-c2nnc(Nc3ccc(C(=O)N(C)C)cc3)c3ccccc23)cc1S(N)(=O)=O`, -20.2% (inactive).
As to `CC1=C(C(=O)OCc2ccccc2)OC(N)=C(C#N)C1c1ccc(F)cc1` (stereo not given), the inhibition was -8.27% (inactive).
In the case of `Cc1noc(C)c1NC(=O)Nc1ccc2c(c1)C(=O)N([C@@H](C)CO)C[C@@H](C)[C@H](CN(C)Cc1ccc(C(F)(F)F)cc1)O2` it was -0.382% (inactive); in that of `Cc1cc(N(CC(=O)Nc2ccc(C(F)(F)F)cc2)S(C)(=O)=O)ccc1Br`, -4.48% (inactive); in that of `O=C(CSc1nnc(-c2ccc(Br)cc2)o1)Nc1ccc2ccccc2c1`, -4.41% (inactive).
To `C[C@@H]1CCCCO[C@@H](CN(C)C(=O)CCC(F)(F)F)[C@@H](C)CN([C@H](C)CO)C(=O)c2cc(NC(=O)Nc3ccccc3)ccc2O1` belongs -11.3% (inactive); to `CCc1cc2c(=O)n(-c3ccccc3)c(SCC(=O)O)nc2s1`, -1.73% (inactive).
In the case of `Cc1cc(C(=O)Nc2cccc3c2O[C@@H](CN(C)C(=O)Nc2ccc(F)cc2)[C@H](C)CN([C@@H](C)CO)C3=O)n(C)n1` it was -3.61% (inactive); in that of `C[C@@H]1CN([C@H](C)CO)C(=O)c2cccc(NS(=O)(=O)c3ccc(Cl)cc3)c2O[C@@H]1CN(C)C(=O)Nc1cccc2ccccc12`, 38.8% (inactive).
On to `Cc1ccc(-n2c(SCC(=O)Nc3cccc(C)c3C)nc3ccccc3c2=O)cc1`, for which the inhibition is 14.3% (inactive).
As to `C[C@@H]1CN([C@H](C)CO)C(=O)Cc2cc(NC(=O)Nc3ccc(C(F)(F)F)cc3)ccc2O[C@H]1CN(C)Cc1ccc(-c2ccccc2)cc1`, the inhibition is -11.6% (inactive).
`O=C(CCn1nc(-c2ccccc2)c2ccccc2c1=O)Nc1cccc(Br)c1`: the inhibition is 6.27% (inactive).
In the case of `C[C@H]1CN([C@@H](C)CO)C(=O)c2cccc(NC(=O)Nc3cccc4ccccc34)c2O[C@@H]1CN(C)C(=O)NC1CCCCC1`, the inhibition is 0.565% (inactive).
`O=C(Nn1cnc2ccccc2c1=O)c1ccccc1`: the inhibition was -19.3% (inactive).
For `O=C(CSc1nnc(-c2ccccc2)n1-c1ccccc1)c1cccc([N+](=O)[O-])c1`, the inhibition was 5.69% (inactive).
In the case of `Oc1ccc(CN2CCCC2)c2cccnc12` it was 40.6% (inactive).
As to `C[C@@H]1CCCCO[C@H](CN(C)Cc2ccc(Cl)c(Cl)c2)[C@@H](C)CN([C@H](C)CO)C(=O)c2cc(NS(=O)(=O)c3cn(C)cn3)ccc2O1`, the inhibition was -5.53% (inactive).
In the case of `C[C@@H]1CN([C@H](C)CO)C(=O)Cc2cc(NC(=O)Nc3ccc4c(c3)OCO4)ccc2O[C@@H]1CN(C)C(=O)Nc1ccccc1` it was 8.24% (inactive).
In the case of `CN(CC(=O)Nc1ccc(F)cc1)S(=O)(=O)c1ccccc1` it was -37.2% (inactive); in that of `CC(C)NC(=O)Nc1ccc2c(c1)C(=O)N([C@H](C)CO)C[C@H](C)[C@@H](CN(C)CC1CCCCC1)OCCCC[C@@H](C)O2`, 0.663% (inactive).
To `C[C@@H]1CN([C@H](C)CO)C(=O)c2cc(N(C)C)ccc2O[C@@H]1CN(C)S(=O)(=O)c1cn(C)cn1` belongs 0.48% (inactive); to `COc1cc(CO)cc(Cl)c1OCc1cccc([N+](=O)[O-])c1`, -30.9% (inactive).
Turning to `C/C=C(/C)C(=O)O[C@H]1CC(C)(C)C[C@H]2C3=CCC4[C@@]5(C)CC[C@H](O[C@@H]6O[C@H](C(=O)O)[C@@H](O[C@@H]7O[C@H](CO)[C@H](O)[C@H](O)[C@H]7O[C@@H]7O[C@H](CO)[C@@H](O)[C@H](O)[C@H]7O)[C@H](O)[C@H]6O[C@@H]6O[C@@H](C)[C@H](O)[C@@H](O)[C@H]6O)C(C)(C)C5CC[C@@]4(C)[C@]3(C)[C@@H](O)[C@@H](O)[C@@]12CO` (stereo not given in full), the inhibition was 93.6% (active).
To `C=C1C[C@@]23CC[C@@H]4[C@](C)(CO)CCC[C@@]4(C)[C@@H]2CC[C@@H]1C3` belongs -32.7% (inactive); to `CC1OC(OC2C(OC3C(O[C@H]4CC[C@@]5(C)C(CC[C@]6(C)C5CC=C5[C@@H]7CC(C)(C)C[C@@H](O)[C@]7(C)CC[C@]56C)C4(C)C)OC(C(=O)O)C(O)C3O)OC(CO)C(O)C2O)C(O)C(O)C1O` (stereo not given in full), -6.6% (inactive).

Source of the values: PubChem BioAssay AID2240 (Broad Institute, 2010).
